This note sets out measurements from PubChem BioAssay AID1259417 (TB Discovery Research, Infectious Disease Research Institute, 2018).

Structures are written as SMILES. Among all 1,100 compounds or so, about 760 (69%) were called active. The rule behind the calls is not given here. The set was probably picked from earlier hits. The list shows a part of the results.

This assay can be described thus: M. tuberculosis growth inhibition, HTS (AID 1259417).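 Note: bacteria grown with compound for 5 days at 37 °C.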 The following applies: stronger effect = higher value, concentration not given here.
The mark [1] stands for this setting: M. tuberculosis DsRed fluorescence growth inhibition.
The mark [2] stands for this setting: M. tuberculosis growth inhibition.

In general, inhibition refers to the change of the read-out against control, counted positive when it falls. As to `Cc1scc(C(=O)NCc2ccco2)c1-c1ccccc1`, the inhibition is, setting by setting: under setting [1], 2.71% (inactive); under setting [2], 6.55%.

Regarding `O=C(Nc1nnc(-c2ccc3c(c2)CCCC3)o1)c1ccccc1Br`, the inhibition is, setting by setting: under setting [1], 2.76% (inactive); under setting [2], -9.29%.

`O=C(NCC1COc2ccccc2O1)c1ccc(NC(=O)C2COc3ccccc3O2)cc1` (stereo unspecified): the inhibition under setting [1] is 0.302% (inactive) and the inhibition under setting [2] was determined as -8.66%.

With `O=C(CC12CC3CC(CC(C3)C1)C2)Nc1cccc(Cl)c1`, the inhibition was 64.1% (active) under setting [1] and 34.5% under setting [2].

Consider `CC1CCc2c(sc3ncn(C(C)C(=O)OCc4ccccc4)c(=O)c23)C1` (stereo unspecified), for which the inhibition under setting [1] is 6.46% (inactive) and the inhibition under setting [2] was 8.18%.

For `CCOC(=O)COc1ccc(OCc2ccccc2)cc1`, the inhibition was 1.21% (inactive) under setting [1] and -7.23% under setting [2].

Consider `COc1cc(C(=O)Nc2sc3c(c2C(=O)NCC2CCCO2)CCC3)cc(OC)c1OC` (stereo unspecified), for which the inhibition reads like this: under setting [1], -3.52% (inactive); under setting [2], -31.7%.

As for `Cc1ccccc1OC(=O)c1sc2ccccc2c1Cl`, the inhibition was 25.5% (active) under setting [1] and 64.7% under setting [2].

For the compound `COc1cc(Br)cc2cc(C(=O)Nc3cccc(C(F)(F)F)c3)c(=O)oc12`, the inhibition was 10.9% (inactive) under setting [1] and 29.4% under setting [2].

Turning to `CCn1cc(C(=O)O)c(=O)c2cc(F)c(N3CCNCC3)cc21`, the inhibition runs as follows: under setting [1], 96.6% (active); under setting [2], 97%.

Turning to `CCOC(=O)c1c(NC(=S)NC2CCN(Cc3ccccc3)CC2)sc(C)c1-c1ccccc1`, the inhibition is 21.1% (inactive) under setting [1] and -12.2% under setting [2].

Regarding `CC(C)(C)n1cnc2cc(NC(=O)c3ccc(Cl)cc3)ccc21`, the inhibition under setting [1] was 19.9% (inactive) and the inhibition under setting [2] is 28.4%.

With `CC(Oc1ccc(C(=O)NCCc2ccccc2)cc1)C(=O)OCc1ccccc1` (stereo unspecified), the inhibition is 36.1% (active) under setting [1] and 55.5% under setting [2].

In the case of `O=C(COc1cccc2ccccc12)c1ccc(Cl)cc1`, the inhibition is, setting by setting: under setting [1], 17% (active); under setting [2], 36.9%.

`c1ccc(CCNc2nc3ccccc3[nH]2)cc1`: the inhibition is 21.4% (active) under setting [1] and 32.9% under setting [2].

Take `CCC(=O)Oc1ccc(C(=O)Nc2cc3oc4ccccc4c3cc2OC)cc1`: the inhibition reads like this: under setting [1], 12% (inactive); under setting [2], 10.7%.

In the case of `COC(=O)COc1ccc(NC(=O)c2ccc(-c3ccccc3)cc2)cc1`, the inhibition by setting is: under setting [1], 99.4% (active); under setting [2], 100%.

For the compound `NC(=O)c1c(NC(=O)c2ccc([N+](=O)[O-])s2)sc2c1CCN(Cc1ccccc1)C2`, the inhibition under setting [1] was 25.9% (inactive) and the inhibition under setting [2] is 2.21%.

As for `COc1cc(NC(=O)c2cc3ccccc3o2)ccc1NC(=O)c1ccccc1Cl`, the inhibition was 2.65% (inactive) under setting [1] and -0.577% under setting [2].

For `CC(=O)Oc1c(C(=O)c2ccccc2)sc2ccccc12`, the inhibition is 79.9% (active) under setting [1] and 52.4% under setting [2].

Regarding `O=C(NCCc1c[nH]c2ccccc12)c1cc2ccccc2oc1=O`, the inhibition reads like this: under setting [1], 99.2% (active); under setting [2], 96%.

As for `COC(=O)COc1ccc2c(=O)c(Oc3ccccc3)c(C)oc2c1`, the inhibition is 77.7% (active) under setting [1] and 88.9% under setting [2].

Regarding `Cc1ccc2nc(N(CCCn3ccnc3)C(=O)c3ccco3)sc2c1`, the inhibition is 96.9% (active) under setting [1] and 98.4% under setting [2].

With `CCCS(=O)(=O)c1nnnn1-c1cccc(OC)c1`, the inhibition was 101% (active) under setting [1] and 100% under setting [2].

Regarding `O=C(Oc1ccccc1)c1ccc(S(=O)(=O)N2CCCCC2)cc1`, the inhibition under setting [1] is 12% (active) and the inhibition under setting [2] was 46.3%.

Regarding `COc1ccc(-n2c(C)nc3sc4c(c3c2=O)CCCC4)cc1`, the inhibition reads like this: under setting [1], -4.71% (inactive); under setting [2], -14.1%.

For the compound `O=C(NCCc1ccc(F)cc1)NC12CC3CC(CC(C3)C1)C2`, the inhibition under setting [1] was 100% (active) and the inhibition under setting [2] was determined as 96.2%.

As for `COc1ccc(Cl)cc1NC(=O)C(C)N1CCN(C/C=C/c2ccccc2)CC1` (stereo unspecified), the inhibition runs as follows: under setting [1], -0.555% (inactive); under setting [2], -22.8%.

As for `N#Cc1ccccc1NC(=O)CSc1nc2cc3ccccc3cc2[nH]1`, the inhibition is 2.65% (inactive) under setting [1] and 10.4% under setting [2].

`O=C(c1ccco1)N(CCCn1ccnc1)c1nc2c(F)cc(F)cc2s1`: the inhibition was 97.5% (active) under setting [1] and 98.1% under setting [2].

As for `CC(C)=CCN1CCN(CCC2=C(C)CCCC2(C)C)CC1CCO` (stereo unspecified), the inhibition is -2.34% (inactive) under setting [1] and -26.9% under setting [2].

With `CCC(C)(C)c1ccc(OCCCn2ccnc2)cc1`, the inhibition was 100% (active) under setting [1] and 99.6% under setting [2].

In the case of `NC1CCN(c2nc3c(cc2F)c(=O)c(C(=O)O)cn3-c2ccc(F)cc2F)C1` (stereo unspecified), the inhibition runs as follows: under setting [1], 98.3% (active); under setting [2], 98.4%.

On to `CCCCNC(=O)c1cc2n(n1)C(C(F)(F)F)CC(c1ccccc1)N2` (stereo unspecified), for which the inhibition is 95.4% (active) under setting [1] and 91.8% under setting [2].

In the case of `COC(=O)CSc1nc2c(c(-c3ccco3)c1C#N)CCCC2`, the inhibition reads like this: under setting [1], 2.74% (inactive); under setting [2], -22.6%.

Take `Cc1ccc(C(=O)NCCC2=CCCCC2)cc1I`: the inhibition was 81.3% (active) under setting [1] and 52.7% under setting [2].

With `CC1(C)CC(=O)C2=C(C1)OC(N)=C([N+](=O)[O-])C2c1ccc(C#N)s1` (stereo unspecified), the inhibition under setting [1] is 10.4% (active) and the inhibition under setting [2] was 32.4%.

Regarding `COc1cccc(C(=O)Nc2sc3c(c2C(N)=O)CCCCCC3)c1`, the inhibition was -2.93% (inactive) under setting [1] and -15.5% under setting [2].

Consider `COc1cccc(OCCNC(=O)c2cc([N+](=O)[O-])cc([N+](=O)[O-])c2)c1`, for which the inhibition is, setting by setting: under setting [1], 98.1% (active); under setting [2], 95.3%.

With `Clc1cccc(Nc2nc(NCc3ccco3)c3ccccc3n2)c1`, the inhibition is, setting by setting: under setting [1], 41.8% (active); under setting [2], 5.69%.

Consider `O=C(CSc1nnc(-c2ccccc2Br)o1)N1CCc2ccccc2C1`, for which the inhibition by setting is: under setting [1], 24.1% (active); under setting [2], 31.3%.

For the compound `Cc1ccc(C(=O)N2CCN(c3ccc(NC(=O)COc4c(C)cc(C)cc4Br)cc3)CC2)cc1`, the inhibition was -0.254% (inactive) under setting [1] and -20.4% under setting [2].

As to `CCOC(=O)CSc1nc(-c2ccccc2)ns1`, the inhibition runs as follows: under setting [1], 51.6% (active); under setting [2], 86.5%.

In the case of `CCOC(=O)COc1ccc2c(=O)c(-c3ccccc3OC)coc2c1`, the inhibition was 10.9% (inactive) under setting [1] and 27% under setting [2].

As for `COc1ccc2nc(C)cc(SCC(=O)OC(C)C)c2c1`, the inhibition under setting [1] is 89.3% (active) and the inhibition under setting [2] stood at 99.6%.

As for `N=c1c2c(-c3ccccc3)c(-c3ccccc3)n(Cc3ccco3)c2ncn1Cc1ccco1`, the inhibition under setting [1] is 71% (active) and the inhibition under setting [2] was 61.5%.

Consider `O=C(Nc1nnc(-c2cc(Cl)ccc2Cl)o1)c1ccc(Cl)s1`, for which the inhibition was -4.8% (inactive) under setting [1] and -10.4% under setting [2].

Regarding `Cc1ccc(C(=O)NCCC2=CCCCC2)cc1Br`, the inhibition was 86.6% (active) under setting [1] and 67.2% under setting [2].

Regarding `Cc1c(CNC(=O)c2cnn3c2NC(c2ccc(Br)cc2)CC3C(F)(F)F)cnn1C` (stereo unspecified), the inhibition is, setting by setting: under setting [1], 57.6% (active); under setting [2], 17.9%.

Take `CCOC(=O)COc1ccc2c(C)c(-c3ccc(OC)c(OC)c3)c(=O)oc2c1`: the inhibition reads like this: under setting [1], 10.3% (active); under setting [2], 36.5%.

`CCOC(=O)c1c(C)n(C)c2ccc(OC(C)C(=O)OC)cc12` (stereo unspecified): the inhibition runs as follows: under setting [1], 3.6% (inactive); under setting [2], 19.3%.

Regarding `O=C(CC12CC3CC(CC(C3)C1)C2)Nc1cccc(C(F)(F)F)c1`, the inhibition was 97.7% (active) under setting [1] and 85.6% under setting [2].

With `COc1cccc(OC)c1C(=O)Nc1ccc(Cl)c(-c2nc3ccccc3s2)c1`, the inhibition under setting [1] was 72.8% (active) and the inhibition under setting [2] came to 62.9%.

For the compound `CC(=NNc1nc(=O)[nH]nc1C)c1ccccc1O`, the inhibition was 98.6% (active) under setting [1] and 98.8% under setting [2].

With `Cc1ccc(NC(=O)C(=O)NNC(=O)c2ccco2)cc1Cl`, the inhibition reads like this: under setting [1], 6.77% (inactive); under setting [2], 7.85%.

As for `CCOC(=O)COc1ccc(C(=O)Nc2ccc(F)cc2)cc1`, the inhibition under setting [1] was 20.5% (active) and the inhibition under setting [2] came to 42.4%.

As for `COc1ccc(CCNC(=O)c2ccc(C#CC(C)(C)O)s2)cc1`, the inhibition is, setting by setting: under setting [1], 92.7% (active); under setting [2], 80.8%.

As for `CCC(C)c1ccc(O)c(NC(=S)NC(=O)c2ccc(-c3ccc(Cl)cc3)o2)c1` (stereo unspecified), the inhibition by setting is: under setting [1], 74.3% (active); under setting [2], 78.2%.
